These results are taken from PubChem BioAssay (NCI).

Molecules are shown by their SMILES. This is part of a sample that, as a whole, favours compounds with a hit. Of some 83,000 tested, about 20% had one in any assay.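 Activity criterion: percent growth below 10, measured after cells in 96-well plates were exposed to a single compound concentration for 48 hours.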 Values without a mark were called inactive. Active and inactive are the calls of the source.

This test relates to HOP-92 NSCLC. In words: NCI-60 one-dose screen, 48 h (100 = growth as untreated, 0 = no growth, -100 = all killed). The following applies: 10 µM unless noted.
For `c1ccc2[nH]c(-c3ccc(Nc4nc(N5CCCC5)nc5[nH]ncc45)cc3)nc2c1`, the growth was -56.4% (active). `COc1cc2c(cc1-c1c(C)noc1C)ncc1nc(C3CCOCC3)n([C@H](C)COC(F)F)c12`: the growth was 36.9%. The figure for `c1csc(C2=NN3C(C2)c2ccccc2OC3c2ccncc2)c1` (centres undefined) is 87.4%; for `O=C(/C=C/C=C/c1ccc2c(c1)OCO2)N/N=C\c1ccc(O)cc1O` it is 53.4%.

For the compound `Fc1ccc2[nH]cc(SSc3c[nH]c4ccc(F)cc34)c2c1`, the growth was -27.9% (active).

For the compound `Cc1cc(C)nc(SC2=C(Nc3cc(Cl)ccc3O)C(=O)N(Cc3ccccc3)C2=O)n1`, the growth is 42.9% [30 µM]. With `CC(C)(C)N1CCC1CN` (centres undefined), the growth was 108%.

`COc1cc(-c2nc3ccccc3[nH]2)ccc1OCC(=O)N=Nc1c(O)[nH]c2ccc(Cl)cc12`: the growth was -36.2% (active). Take `CSc1nc(-c2cccc(NC(=O)CCl)c2)c(C#N)c(=O)n1C`: the growth was 42.7%.

Regarding `Cc1nc2ccccc2n1C(=O)C[C@@H]1NC(=S)NC1=O`, the growth was 123%. On to `COc1ccc(/C=N/C2=C(C#N)C(c3ccc(N(C)C)cc3)c3ccc4ccccc4c3O2)cc1` (centres undefined), for which the growth was 65.4%. The value for `COc1cccc(NC(=O)c2sc3nc(C)c(C(C)=O)cc3c2N)c1` was 52%; that for `O=C1CC[C@H](c2ccc(O)c3c2C(=O)[C@@H]2O[C@@H]2C3=O)c2cccc(O)c21` was 38.4%; that for `C=C(C)C1CC(O)C2(C)CCCC3C2C1CC(C)C3(C)CC/C(C)=C/C(O)C1CCC(=O)c2c(OC)cc(OC)cc21` (centres undefined) was 58.5%.
